Where “and” joins values, the source holds several entries; their conditions need not be identical. Equal entries are not always repeated. This is part of a sample that, as a whole, favours compounds with a hit. Of some 83,000 tested, about 20% had one in any assay.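 Cells were grown in 96-well plates and exposed to the test compound at a single concentration for 48 hours; results are reported as percent growth, with values below 10 considered active.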 Calls of active or inactive are those of the source.
System: MCF7 breast
Experiment: NCI-60 one-dose screen, 48 h (100 = growth as untreated, 0 = no growth, -100 = all killed)
Conditions: 10 µM unless noted

Structure (SMILES)	growth
Clc1c(Cl)c(Cl)c2nn(C3CCCO3)nc2c1Cl (centres undefined)	15.9% [100 µM] (inactive) and -100% [100 µM] (active)
Cc1ccc(OC2CC(n3cnc4ncnc(Cl)c43)OC2Oc2ccc(C)cc2)cc1 (centres undefined)	8.44% [100 µM] (active) and -95.4% [100 µM] (active)
Cc1ccc(NC(=O)/C(=N\NC(N)=O)c2c(O)c3ccccc3[nH]c2=O)cc1	92.8% [100 µM] (inactive) and 85.4% [100 µM] (inactive)
N#Cc1c(N)oc(-c2cccc([N+](=O)[O-])c2)c1C#N	12.3% [100 µM] (inactive) and -50% [100 µM] (active)
COC(=O)C(Cc1nc2ccccc2[nH]c1=O)C(=O)C(=O)Nc1cc(C(F)(F)F)ccc1Cl (centres undefined)	-91.8% [100 µM] (active) and 0% [100 µM] (active)
COC(=O)C(C(=O)C(=O)Nc1c(C)cccc1C(C)(C)C)c1nc2ccc(Cl)cc2[nH]c1=O (centres undefined)	69.9% [100 µM] (inactive) and 60.9% [100 µM] (inactive)
Cc1ccc(/C=N/Nc2nc3ccccc3s2)s1	2.03% [100 µM] (active) and 4.5% [100 µM] (active)
CC(C)=CCc1c(OC(=O)c2c(C)cc(O)cc2O)cc(CO)c(CO)c1O	-58.6% [100 µM] (active) and -100% [100 µM] (active)
C=C1C(=O)OC2/C=C(\CO)CC/C=C(\CO)CC(OC(=O)C(C)C)C12 (centres undefined)	-82.7% [100 µM] (active) and -70% [100 µM] (active)
NC1N=C(c2ccc(Cl)cc2)C2=C(N1)c1ccccc1CC2 (centres undefined)	13.4% [100 µM] (inactive) and -96.2% [100 µM] (active)
COC(=O)C(=O)C(C(=O)C(=O)Nc1ccc(Cl)c(Cl)c1)c1nc2ccc(C(=O)c3ccccc3)cc2[nH]c1=O (centres undefined)	32.4% [100 µM] (inactive) and 5.18% [100 µM] (active)
COc1c(OC)c(OC)c2c(c1OC)c(=O)c1ccccc1n2C	65.5% [100 µM] (inactive) and -50% [100 µM] (active)
CC1(C)Oc2ccc3c(=O)cc(-c4ccc(F)cc4)oc3c2C1C(=O)O (centres undefined)	86.7% [100 µM] (inactive) and 80.6% [100 µM] (inactive)
CC1(C)S[C@H](CN)N[C@H]1C(=O)OC(c1ccccc1)c1ccccc1	-8.91% [100 µM] (active) and -100% [100 µM] (active)
Cc1cc(N(CCC#N)CCC#N)ccc1/C=N/NC(=O)c1cc(Cl)ccc1O	43.8% [100 µM] (inactive) and 13.1% [100 µM] (inactive)
Fc1ccc(Nc2nc(Cl)c3[nH]cnc3n2)cc1Cl	53.5% [100 µM] (inactive) and 7.87% [100 µM] (active)
O=C1NC(N/N=C\c2ccccc2)=N/C1=C/c1ccc(Cl)cc1	-66.3% [100 µM] (active) and 14% [100 µM] (inactive)
CC(C)(C)c1cc(C2COC(=O)COCCOCC(=O)OCCOCCO2)cc(C(C)(C)C)c1O (centres undefined)	70.6% [100 µM] (inactive) and 74.1% [100 µM] (inactive)
COc1ccc2cc(CN3CCC(C4CCNCC4)CC3)ccc2c1	-76.9% [100 µM] (active) and -23.4% [100 µM] (active)
Cc1cc(S(=O)(=O)O)c(NC(=O)c2oc3cc(O)ccc3c(=O)c2C)cc1Cl	100% [100 µM] (inactive) and 86.3% [100 µM] (inactive)
OCc1ccccc1OC1OC(CO)C(O)C(O)C1O (centres undefined)	120% [100 µM] (inactive) and 82.9% [100 µM] (inactive)
O=C(Cc1nc2ccc(C(=O)c3ccccc3)cc2[nH]c1=O)C(=O)Nc1ccccc1[N+](=O)[O-]	27.4% [100 µM] (inactive) and 4.17% [100 µM] (active)
CCCCCCCCCCCCC/C=C/[C@H]1[C@@H](C(=O)OC)N1S(=O)c1ccc(C)cc1 (some centres undefined)	53.6% [100 µM] (inactive) and 36.2% [100 µM] (inactive)
CC(C)=CCc1cc(C2COc3cc4c(c(O)c3C2=O)C=CC(C)(C)O4)c(O)cc1O (centres undefined)	-75.7% [100 µM] (active) and -83.3% [100 µM] (active)

Source: PubChem BioAssay (NCI)
